Laboratory results from PubChem BioAssay (EPA / NIEHS).
Where “and” joins values, the source holds several entries; their conditions need not be identical. Equal entries are not always repeated. Where a structure was tested more than once in an assay, its records may differ in their call. Calls of active or inactive are those of the source. How the source made its calls: active means hit-call score of the fitted dose curve at least 0.9, where 1 is the maximum; inactive means score below 0.9.

Tests used:
[1] = ATG_CRE_CIS: Attagene CIS-FACTORIAL HepG2 Assay for human cAMP Responsive Element (CRE) binding protein 3 (AID 2282926); details: HepG2 CRE cis-reporter, Attagene multiplexed mRNA; actives raise or lower the signal
Procedure, shortened: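 Readout: fluorescently labelled reporter transcripts resolved by capillary electrophoresis after RT-PCR, taken 24 h post-dosing in transfected HepG2. Endogenous transcription factor activity drives each cis-element reporter; gain or loss of signal fitted relative to DMSO control.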

[2] = molecular target: CCAAT/enhancer-binding protein beta (Homo sapiens) (UniProt P17676); assay: ATG_C_EBP_CIS: Attagene CIS-FACTORIAL HepG2 Assay for human CCAAT/Enhancer Binding Protein (C/EBP) beta (AID 2282927); details: HepG2 Attagene cis-factorial transcription factor reporter; actives raise or lower the signal
Procedure, shortened: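 HepG2 transiently transfected with multiplexed reporter units under cis-regulatory promoters reporting endogenous C/EBPb activity. After 24 h exposure, reporter mRNA assayed by RT-PCR, fluorescent labelling, HpaI digestion and capillary electrophoresis; bidirectional fitting versus DMSO.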

[3] = ATG_CMV_CIS: Attagene CIS-FACTORIAL HepG2 Assay for human CMV (Internal Marker) (AID 2282928); details: HepG2 CMV promoter reporter, transcription factor profiling; actives raise or lower the signal;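 further: endpoint acts as a background internal control marker rather than a target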
Procedure, shortened: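 24 h chemical treatment, HepG2 with transient multi-reporter transfection; RNA → oligo(dT) RT → PCR → 6-FAM extension → HpaI digest → CE fluorescence. Bidirectional fit, DMSO negative control.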

[4] = ATG_DR4_LXR_CIS: Attagene CIS-FACTORIAL HepG2 Assay for human Liver X Receptor (LXR), DR4 submotif (AID 2282929); details: HepG2 Attagene DR4 cis-reporter, mRNA transcription; AC50: actives raise or lower the signal unless noted; outcome: actives raise or lower the signal unless noted
Procedure, shortened: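 DR4 cis-reporter in HepG2, 24 h exposure. Detection: RT-PCR, 6-FAM labelling, CE fragment analysis. Endpoint fitted bidirectionally, DMSO = baseline.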

[5] = molecular target: Aryl hydrocarbon receptor (Homo sapiens) (UniProt P35869); assay: ATG_Ahr_CIS: Attagene CIS-FACTORIAL HepG2 Assay for human Aryl Hydrocarbon Receptor (Ahr) (AID 2282930); details: HepG2 AhR cis-factorial reporter transcription; actives raise or lower the signal
Procedure, shortened: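 HepG2 cells transiently transfected with cis-element-driven multiplexed reporter units; endogenous AhR activity read as reporter mRNA 24 h after dosing, via RT-PCR, 6-FAM labelling, HpaI digestion and capillary electrophoresis. Bidirectional fit relative to DMSO.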

[6] = ATG_AP_1_CIS: Attagene CIS-FACTORIAL HepG2 Assay for human Activator Protein 1 (AP-1) (AID 2282931); details: HepG2 Attagene cis-factorial AP-1 reporter mRNA; actives raise or lower the signal
Procedure, shortened: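 Cis-regulated reporter units transiently expressed in HepG2 report endogenous transcription-factor activity. Signal: reporter mRNA at 24 h, via RT-PCR and fluorescent capillary electrophoresis. Endpoint derived by bidirectional fitting, DMSO as negative control.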

[7] = ATG_AP_2_CIS: Attagene CIS-FACTORIAL HepG2 Assay for human Activator Protein 2 (AP-2) (AID 2282932); details: HepG2 AP-2 cis-reporter, Attagene transcription factor profiling; AC50: actives raise or lower the signal unless noted; outcome: actives raise or lower the signal unless noted
Procedure, shortened: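 Read-out: fluorescent reporter mRNA via RT-PCR and capillary electrophoresis, 24 h post-dose in transiently transfected HepG2. Endogenous factors drive cis-promoter reporters; gain or loss of signal fitted bidirectionally against DMSO.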

[8] = ATG_BRE_CIS: Attagene CIS-FACTORIAL HepG2 Assay for human Bone Morphogenetic Protein (BMP) Response Element (BRE) (AID 2282933); details: HepG2 BMP response element reporter, Attagene transcription factor profiling; actives raise or lower the signal
Procedure, shortened: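 Transient MRTU transfection of human HepG2 liver cells; 24 h compound treatment; total RNA isolated, reverse-transcribed, PCR-amplified, 6-FAM labelled, HpaI-cut, capillary electrophoresis. DMSO = negative control/baseline, bidirectional fit.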

[9] = molecular target: Retinoic acid receptor alpha (Homo sapiens) (UniProt P10276); assay: ATG_DR5_RAR_CIS: Attagene CIS-FACTORIAL HepG2 Assay for human Retinoic Acid Receptor Alpha (RARE), DR5 submotif (AID 2282934); details: HepG2 Attagene cis-factorial RARE DR5 reporter, mRNA; actives raise or lower the signal;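 on AC50: reporter responds to endogenous RAR alpha beta and gamma in HepG2 not RARA alone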
Procedure, shortened: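 HepG2 cells transiently transfected with multiplexed reporter units; DR5 cis-element drives reporter through endogenous transcription factors. After 24 h dosing, reporter mRNA quantified by RT-PCR, fluorescent labeling, HpaI digestion and capillary electrophoresis; bidirectional fitting versus DMSO.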

[10] = molecular target: Transcription factor E2F1 (Homo sapiens) (UniProt Q01094); assay: ATG_E2F_CIS: Attagene CIS-FACTORIAL HepG2 Assay for human E2F Transcription Factor 1 (AID 2282935); details: HepG2 Attagene cis-reporter, E2F reporter RNA transcripts; actives raise or lower the signal
Procedure, shortened: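 Transient MRTU transfection of HepG2; 24 h compound exposure; RNA → oligo(dT) RT → PCR → FAM label → HpaI cut → CE fluorescence. Gain/loss of signal fit against DMSO.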

[11] = ATG_E_Box_CIS: Attagene CIS-FACTORIAL HepG2 Assay for human Enhancer Box (E-box) (AID 2282936); details: HepG2 E-box cis-reporter transcription, actives raise or lower the signal
Procedure, shortened: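 Transiently transfected HepG2, endogenous TF-driven reporters, 24 h dosing. Readout: RT-PCR plus capillary electrophoresis of fluorescent reporter fragments. Gain or loss of signal fitted bidirectionally against DMSO baseline.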

[12] = ATG_M_61_CIS: Attagene CIS-FACTORIAL HepG2 Assay for M61 Transcription Factor (Internal Marker) (AID 2282937); details: HepG2 Attagene CIS-FACTORIAL M61 internal marker reporter; actives raise or lower the signal
Procedure, shortened: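 Background-control endpoint: HepG2 cells with cis-regulated reporter constructs, 24 h exposure, reporter mRNA detected via fluorescent primer extension and capillary electrophoresis; values from bidirectional fitting with DMSO baseline.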

Measured: AC50

Chain of Aryl hydrocarbon receptor (Homo sapiens) (P35869 whole entry, looked up): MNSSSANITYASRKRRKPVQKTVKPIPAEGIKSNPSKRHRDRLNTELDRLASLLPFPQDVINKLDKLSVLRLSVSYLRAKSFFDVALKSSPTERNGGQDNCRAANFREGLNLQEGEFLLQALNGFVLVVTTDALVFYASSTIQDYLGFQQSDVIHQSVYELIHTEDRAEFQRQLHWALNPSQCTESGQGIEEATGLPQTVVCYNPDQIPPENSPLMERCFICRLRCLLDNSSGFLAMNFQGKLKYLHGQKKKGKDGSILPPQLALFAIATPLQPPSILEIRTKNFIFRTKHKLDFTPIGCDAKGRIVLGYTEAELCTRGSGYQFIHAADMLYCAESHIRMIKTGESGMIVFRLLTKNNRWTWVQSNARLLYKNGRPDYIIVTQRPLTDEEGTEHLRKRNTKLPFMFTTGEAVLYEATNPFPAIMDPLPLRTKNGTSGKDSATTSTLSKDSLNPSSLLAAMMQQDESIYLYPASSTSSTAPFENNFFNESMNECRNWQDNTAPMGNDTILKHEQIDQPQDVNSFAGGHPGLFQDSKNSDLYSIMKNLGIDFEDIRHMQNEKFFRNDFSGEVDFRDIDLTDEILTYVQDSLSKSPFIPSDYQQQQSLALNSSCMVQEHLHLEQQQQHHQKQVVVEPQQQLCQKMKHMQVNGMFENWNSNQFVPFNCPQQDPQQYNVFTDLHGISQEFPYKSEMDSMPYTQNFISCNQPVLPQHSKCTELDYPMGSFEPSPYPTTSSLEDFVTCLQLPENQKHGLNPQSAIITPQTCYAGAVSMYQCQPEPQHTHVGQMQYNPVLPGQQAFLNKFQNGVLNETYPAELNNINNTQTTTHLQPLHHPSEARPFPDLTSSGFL
Chain of CCAAT/enhancer-binding protein beta (Homo sapiens) (P17676 whole entry, looked up): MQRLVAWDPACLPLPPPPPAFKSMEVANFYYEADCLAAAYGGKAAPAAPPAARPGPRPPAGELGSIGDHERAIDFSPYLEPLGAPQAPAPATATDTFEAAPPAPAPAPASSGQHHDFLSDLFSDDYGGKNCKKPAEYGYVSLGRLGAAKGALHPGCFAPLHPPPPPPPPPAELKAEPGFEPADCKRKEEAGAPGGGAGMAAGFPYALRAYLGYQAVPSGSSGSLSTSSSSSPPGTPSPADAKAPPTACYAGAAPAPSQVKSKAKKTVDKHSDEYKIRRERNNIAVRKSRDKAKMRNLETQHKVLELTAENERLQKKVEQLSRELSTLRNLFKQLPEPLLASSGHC
Chain of Transcription factor E2F1 (Homo sapiens) (Q01094 whole entry, looked up): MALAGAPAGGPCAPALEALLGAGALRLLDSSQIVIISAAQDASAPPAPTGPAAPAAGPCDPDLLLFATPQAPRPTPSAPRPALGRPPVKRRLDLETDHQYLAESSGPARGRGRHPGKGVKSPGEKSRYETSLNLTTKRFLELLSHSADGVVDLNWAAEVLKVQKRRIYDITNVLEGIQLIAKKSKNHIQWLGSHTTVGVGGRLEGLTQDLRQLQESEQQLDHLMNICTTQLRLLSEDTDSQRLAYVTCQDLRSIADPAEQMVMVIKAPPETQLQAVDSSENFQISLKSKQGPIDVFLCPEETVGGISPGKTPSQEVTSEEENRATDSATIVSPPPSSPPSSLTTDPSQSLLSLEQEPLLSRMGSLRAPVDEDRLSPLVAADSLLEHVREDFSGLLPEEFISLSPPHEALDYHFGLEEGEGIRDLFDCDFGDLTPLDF
Chain of Retinoic acid receptor alpha (Homo sapiens) (P10276 whole entry, looked up): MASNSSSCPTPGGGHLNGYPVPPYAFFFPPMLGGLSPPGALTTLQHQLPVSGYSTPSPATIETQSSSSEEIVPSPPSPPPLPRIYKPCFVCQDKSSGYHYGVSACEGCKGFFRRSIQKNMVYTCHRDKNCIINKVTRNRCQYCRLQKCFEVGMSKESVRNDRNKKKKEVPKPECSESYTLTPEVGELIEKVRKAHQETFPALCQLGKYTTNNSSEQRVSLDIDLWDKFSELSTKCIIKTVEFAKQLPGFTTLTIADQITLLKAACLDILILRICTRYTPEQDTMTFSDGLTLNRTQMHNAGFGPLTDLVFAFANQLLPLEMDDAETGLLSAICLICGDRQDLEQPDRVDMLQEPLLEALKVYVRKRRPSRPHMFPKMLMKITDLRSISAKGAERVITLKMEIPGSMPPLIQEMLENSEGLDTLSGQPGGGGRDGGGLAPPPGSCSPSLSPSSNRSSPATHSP

CCCCCCCCCCCC[N+](C)(C)Cc1ccccc1
active: [1] 19.5 µM | [2] 18 µM | [3] 14.5 µM | [4] 11.1 µM | [7] 15.7 µM | [11] 12.4 µM
inactive: [1] | [2] | [3] | [4] | [5] | [6] | [7] | [8] | [9] | [10] | [11] | [12]

COCC1CCC(CO)CC1 (stereo unspecified)
inactive: all assays above

O=CC(F)(F)C(F)(F)C(F)(F)C(F)F
inactive: all assays above

O=C(CC(=O)C(F)(F)C(F)(F)C(F)(F)F)c1cccs1
active: [1] 44.6 µM and 67.1 µM | [2] 66 µM | [3] 50 µM | [5] 11.4 µM and 50 µM
inactive: [2] | [4] inactive [setting not given] | [7] inactive [setting not given] | [8] | [10] | [11] | [12]

CC(O)COc1ccccc1 (stereo unspecified)
inactive: [1] | [2] | [3] | [4] | [5] | [6] | [8] | [9] | [10] | [11] | [12]
active: [5] 6.06 µM

FC(F)(F)C1(F)C(F)(F)C(F)(F)C(F)(F)C1(F)F
inactive: all assays above

NCCN
inactive: all assays above

C=CC(=O)OCCC(F)(F)C(F)(F)C(F)(F)C(F)(F)C(F)(F)C(F)(F)F
inactive: all assays above

CCOC=C(C(=O)OCC)C(=O)OCC
inactive: all assays above

C=CC(F)(F)C(F)(F)C(F)(F)C(F)(F)F
inactive: all assays above

c1cc[nH]c1
inactive: all assays above

Cn1sccc1=O
inactive: [5] | [6] | [7] | [10] | [12]
active: [1] 154 µM | [2] 161 µM | [3] 190 µM | [4] 74.2 µM | [8] 34.7 µM | [9] 168 µM | [11] 72.4 µM

OCCN1CN(CCO)CN(CCO)C1
active: [1] 145 µM | [4] 63.4 µM | [7] 143 µM | [9] 144 µM
inactive: all other assays above

C=CC(C)(CCC=C(C)C)OC(C)=O (stereo unspecified)
inactive: all assays above

CC1COCc2cc3c(cc21)C(C)(C)C(C)C3(C)C (stereo unspecified)
inactive: [1] | [2] | [3] | [8] | [12]
active: [4] 158 µM | [5] 91.3 µM | [6] 79.4 µM | [7] 173 µM | [9] 100 µM | [10] 159 µM | [11] 179 µM

CCc1cccc(CC)c1NC(=O)C(=O)O
inactive: all assays above

O=C(F)C(F)(F)C(F)(F)C(F)(F)C(F)F
inactive: all assays above

FCOC(C(F)(F)F)C(F)(F)F
inactive: all assays above

C=CCOCC(CO)(CO)CO
inactive: all assays above

CC(C)CCOCCC(C)C
inactive: all assays above

Brc1ccc(Oc2ccc(Br)cc2Br)cc1
inactive: all assays above

Oc1cc2ccccc2cc1O
active: [5] 21.1 µM | [6] 70.2 µM
inactive: all other assays above

COC(=O)CC(C(C)=O)C(=O)OC (stereo unspecified)
inactive: all assays above

O=S(=O)(O)c1ccccc1
inactive: all assays above

O=S(=O)(O)C(F)(F)C(F)(F)C(F)(F)C(F)(F)C(F)(F)C(F)(F)C(F)(F)C(F)(F)C(F)(F)C(F)(F)F
active: [4] 8.16 µM and 10.2 µM | [5] 50.1 µM and 45.9 µM | [6] 22.4 µM and 16.6 µM
inactive: all other assays above

Cc1cc(C(=C2C=CC(=Nc3ccc(S(=O)(=O)O)cc3)C=C2)c2ccc(Nc3ccc(S(=O)(=O)O)cc3)cc2)cc(S(=O)(=O)O)c1N
inactive: all assays above

CCC(=O)O
inactive: all assays above

O=C1OC(=O)C(F)(F)C1(F)F
inactive: all assays above

FC(F)=C(F)C(F)(F)C(F)(F)C(F)(F)C(F)F
inactive: all assays above

OCC(F)(F)C(F)(F)C(F)(F)C(F)(F)C(F)(F)C(F)(F)C(F)(F)C(F)(F)C(F)(F)C(F)(F)C(F)(F)F
inactive: all assays above

CCCCC(CC)C(=O)OCCOCCOCCOCCOC(=O)C(CC)CCCC (stereo unspecified)
inactive: all assays above

FC(F)(F)N1C(F)(F)C(F)(F)OC(F)(F)C1(F)F
inactive: all assays above

Oc1c(Cl)ccc(Cl)c1Cl
active: [5] 68.3 µM
inactive: all other assays above

c1ccc(CNc2ncnc3c2ncn3C2CCCCO2)cc1 (stereo unspecified)
active: [5] 57 µM
inactive: all other assays above

CCCCCCCCCCCC
inactive: all assays above

O=C(NCc1ncc(C(F)(F)F)cc1Cl)c1c(Cl)cccc1Cl
active: [4] 81.4 µM | [10] 43.1 µM
inactive: all other assays above

OCC1CCC(CO)CC1 (stereo unspecified)
inactive: all assays above

CC1CCC(CO)CC1 (stereo unspecified)
inactive: all assays above
